{"source": "PubChem BioAssay AID1159580", "about": "(chemical genetic matrix, 2015)", "assay": "chemical genetic growth profiling, strain panel (AID 1159580);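 note: tested at 20 µM; growth read once vehicle control cultures reached saturation at 30 °C; 1 = growth at the plate median or of vehicle wells; lower values mean less growth of the strain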", "settings": "growth OD", "note": "Out of some 5,500 compounds screened, about 2,000 (36%) were called active. About 18% were inconclusive and are not listed. The list shows a part of the results. Unmarked numbers belong to inactive results. Cut-off read from the data, not from the text of the source: active = normalized growth mostly below about 0.91 (no sharp cut-off); inconclusive = no clear call, values can overlap the other calls; inactive = mostly above about 0.92.", "data": [{"smiles": "CCCCCCCCCCCC[C@H](C(=O)O)[C@@H](C)C(=O)O", "values": [{"measurement": "normalized growth", "setting": "S. cerevisiae deletion strains, locus YJR075W, strain HOC1, active compounds read low", "result": 1.07}, {"measurement": "normalized growth", "setting": "S. cerevisiae deletion strains, locus YKL009W, strain mrt4, active compounds read low", "result": 0.946}, {"measurement": "normalized growth", "setting": "S. cerevisiae deletion strains, locus YKL068W, active compounds read low", "result": 0.996}, {"measurement": "normalized growth", "setting": "S. cerevisiae deletion strains, locus YKL085W, strain MDH1 (second series), active compounds read low", "result": 0.975}, {"measurement": "normalized growth", "setting": "S. cerevisiae deletion strains, locus YKL085W, strain MDH1, active compounds read low", "result": 0.975}, {"measurement": "normalized growth", "setting": "S. cerevisiae deletion strains, locus YKL160W, strain elf1, active compounds read low", "result": 1}, {"measurement": "normalized growth", "setting": "S. cerevisiae deletion strains, locus YKL190W, strain CNB1, active compounds read low", "result": 0.99}, {"measurement": "normalized growth", "setting": "S. cerevisiae deletion strains, locus YKR001C, strain vps1, active compounds read low", "result": 0.982}, {"measurement": "normalized growth", "setting": "S. cerevisiae deletion strains, locus YKR026C, strain gcn3, active compounds read low", "result": 0.965}, {"measurement": "normalized growth", "setting": "S. cerevisiae deletion strains, locus YKR091W, strain srl3, active compounds read low", "result": 0.974}, {"measurement": "normalized growth", "setting": "S. cerevisiae deletion strains, locus YLL001W, strain dnm1, active compounds read low", "result": 1.01}, {"measurement": "normalized growth", "setting": "S. cerevisiae deletion strains, locus YLL026W, active compounds read low", "result": 0.987}, {"measurement": "normalized growth", "setting": "S. cerevisiae deletion strains, locus YLL041C, strain sdh2, active compounds read low", "result": 0.973}, {"measurement": "normalized growth", "setting": "S. cerevisiae deletion strains, locus YLR027C, strain aat2, active compounds read low", "result": 0.992}, {"measurement": "normalized growth", "setting": "S. cerevisiae deletion strains, locus YLR039C, strain RIC1, active compounds read low", "result": 1.04}, {"measurement": "normalized growth", "setting": "S. cerevisiae deletion strains, locus YLR058C, strain SHM2, active compounds read low", "result": 0.994}, {"measurement": "normalized growth", "setting": "S. cerevisiae deletion strains, locus YLR102C, strain apc9, active compounds read low", "result": 1.01}, {"measurement": "normalized growth", "setting": "S. cerevisiae deletion strains, locus YLR113W, strain HOG1, active compounds read low", "result": 0.903}, {"measurement": "normalized growth", "setting": "S. cerevisiae deletion strains, locus YLR221C, strain rsa3, active compounds read low", "result": 1}, {"measurement": "normalized growth", "setting": "S. cerevisiae deletion strains, locus YLR258W, strain gsy2, active compounds read low", "result": 0.979}, {"measurement": "normalized growth", "setting": "S. cerevisiae deletion strains, locus YLR262C, strain YPT6 (second series), active compounds read low", "result": 0.934}, {"measurement": "normalized growth", "setting": "S. cerevisiae deletion strains, locus YLR262C, strain YPT6, active compounds read low", "result": 1.12}, {"measurement": "normalized growth", "setting": "S. cerevisiae deletion strains, locus YLR268W, strain sec22, active compounds read low", "result": 1.02}, {"measurement": "normalized growth", "setting": "S. cerevisiae deletion strains, locus YLR320W, strain mms22, active compounds read low", "result": 1.01}, {"measurement": "normalized growth", "setting": "S. cerevisiae deletion strains, locus YLR330W, strain CHS5, active compounds read low", "result": 0.986}, {"measurement": "normalized growth", "setting": "S. cerevisiae deletion strains, locus YLR342W, strain FKS1 (second series), active compounds read low", "result": 1.02}, {"measurement": "normalized growth", "setting": "S. cerevisiae deletion strains, locus YLR342W, strain FKS1, active compounds read low", "result": 0.986}, {"measurement": "normalized growth", "setting": "S. cerevisiae deletion strains, locus YLR357W, strain rsc2, active compounds read low", "result": 0.994}, {"measurement": "normalized growth", "setting": "S. cerevisiae deletion strains, locus YLR370C, strain arc18, active compounds read low", "result": 0.975}, {"measurement": "normalized growth", "setting": "S. cerevisiae deletion strains, locus YLR371W, strain rom2, active compounds read low", "result": 1.01}, {"measurement": "normalized growth", "setting": "S. cerevisiae deletion strains, locus YLR384C, strain iki3, active compounds read low", "result": 0.974}, {"measurement": "normalized growth", "setting": "S. cerevisiae deletion strains, locus YLR418C, strain cdc73, active compounds read low", "result": 1.02}, {"measurement": "normalized growth", "setting": "S. cerevisiae deletion strains, locus YML016C, strain PPZ1, active compounds read low", "result": 0.982}, {"measurement": "normalized growth", "setting": "S. cerevisiae deletion strains, locus YML032C, strain rad52, active compounds read low", "result": 1.01}, {"measurement": "normalized growth", "setting": "S. cerevisiae deletion strains, locus YML120C, strain ndi1, active compounds read low", "result": 0.991}, {"measurement": "normalized growth", "setting": "S. cerevisiae deletion strains, locus YML124C, strain tub3, active compounds read low", "result": 0.998}, {"measurement": "normalized growth", "setting": "S. cerevisiae deletion strains, locus YMR058W, strain fet3, active compounds read low", "result": 0.998}, {"measurement": "normalized growth", "setting": "S. cerevisiae deletion strains, locus YMR078C, strain ctf18, active compounds read low", "result": 0.995}, {"measurement": "normalized growth", "setting": "S. cerevisiae deletion strains, locus YMR125W, strain sto1, active compounds read low", "result": 0.98}, {"measurement": "normalized growth", "setting": "S. cerevisiae deletion strains, locus YMR129W, active compounds read low", "result": 0.971}, {"measurement": "normalized growth", "setting": "S. cerevisiae deletion strains, locus YMR205C, strain PFK2, active compounds read low", "result": 1}, {"measurement": "normalized growth", "setting": "S. cerevisiae deletion strains, locus YMR223W, strain ubp8, active compounds read low", "result": 1.03}, {"measurement": "normalized growth", "setting": "S. cerevisiae deletion strains, locus YMR231W, strain pep5, active compounds read low", "result": "0.927 (active)"}, {"measurement": "normalized growth", "setting": "S. cerevisiae deletion strains, locus YMR263W, strain SAP30, active compounds read low", "result": 0.996}, {"measurement": "normalized growth", "setting": "S. cerevisiae deletion strains, locus YMR307W, strain GAS1, active compounds read low", "result": 1.06}, {"measurement": "normalized growth", "setting": "S. cerevisiae deletion strains, locus YNL067W, strain RPL9B, active compounds read low", "result": 1.01}, {"measurement": "normalized growth", "setting": "S. cerevisiae deletion strains, locus YNL071W, strain lat1, active compounds read low", "result": 0.968}, {"measurement": "normalized growth", "setting": "S. cerevisiae deletion strains, locus YNL128W, strain TEP1, active compounds read low", "result": 1.01}, {"measurement": "normalized growth", "setting": "S. cerevisiae deletion strains, locus YNL153C, strain GIM3, active compounds read low", "result": 0.994}, {"measurement": "normalized growth", "setting": "S. cerevisiae deletion strains, locus YNL183C, strain NPR1, active compounds read low", "result": 0.91}, {"measurement": "normalized growth", "setting": "S. cerevisiae deletion strains, locus YNL209W, strain ssb2, active compounds read low", "result": 0.995}, {"measurement": "normalized growth", "setting": "S. cerevisiae deletion strains, locus YNL233W, strain BNI4, active compounds read low", "result": 1}, {"measurement": "normalized growth", "setting": "S. cerevisiae deletion strains, locus YNL248C, strain rpa49, active compounds read low", "result": 1}, {"measurement": "normalized growth", "setting": "S. cerevisiae deletion strains, locus YNL250W, strain rad50, active compounds read low", "result": 1.02}, {"measurement": "normalized growth", "setting": "S. cerevisiae deletion strains, locus YNL271C, strain bni1, active compounds read low", "result": 1.01}, {"measurement": "normalized growth", "setting": "S. cerevisiae deletion strains, locus YNL298W, strain CLA4, active compounds read low", "result": 0.972}, {"measurement": "normalized growth", "setting": "S. cerevisiae deletion strains, locus YNL307C, strain MCK1, active compounds read low", "result": 1.01}, {"measurement": "normalized growth", "setting": "S. cerevisiae deletion strains, locus YNL322C, strain KRE1 (second series), active compounds read low", "result": 0.968}, {"measurement": "normalized growth", "setting": "S. cerevisiae deletion strains, locus YNL322C, strain KRE1, active compounds read low", "result": 0.989}, {"measurement": "normalized growth", "setting": "S. cerevisiae deletion strains, locus YNR049C, strain mso1, active compounds read low", "result": 0.979}, {"measurement": "normalized growth", "setting": "S. cerevisiae deletion strains, locus YNR052C, strain pop2, active compounds read low", "result": 1.02}, {"measurement": "normalized growth", "setting": "S. cerevisiae deletion strains, locus YOL006C, strain TOP1, active compounds read low", "result": 1.04}, {"measurement": "normalized growth", "setting": "S. cerevisiae deletion strains, locus YOL012C, strain htz1", "result": 1.2}, {"measurement": "normalized growth", "setting": "S. cerevisiae deletion strains, locus YOL147C, strain pex11, active compounds read low", "result": 0.997}, {"measurement": "normalized growth", "setting": "S. cerevisiae deletion strains, locus YOR001W, strain rrp6, active compounds read low", "result": 0.984}, {"measurement": "normalized growth", "setting": "S. cerevisiae deletion strains, locus YOR061W, strain CKA2, active compounds read low", "result": 0.994}, {"measurement": "normalized growth", "setting": "S. cerevisiae deletion strains, locus YOR069W, strain VPS5, active compounds read low", "result": 0.989}, {"measurement": "normalized growth", "setting": "S. cerevisiae deletion strains, locus YOR070C, strain gyp1, active compounds read low", "result": 0.987}, {"measurement": "normalized growth", "setting": "S. cerevisiae deletion strains, locus YOR080W, strain dia2, active compounds read low", "result": 0.962}, {"measurement": "normalized growth", "setting": "S. cerevisiae deletion strains, locus YOR083W, strain WHI5, active compounds read low", "result": 1.01}, {"measurement": "normalized growth", "setting": "S. cerevisiae deletion strains, locus YOR106W, strain vam3, active compounds read low", "result": 1.02}, {"measurement": "normalized growth", "setting": "S. cerevisiae deletion strains, locus YOR136W, strain idh2, active compounds read low", "result": 1.03}, {"measurement": "normalized growth", "setting": "S. cerevisiae deletion strains, locus YOR144C, strain elg1, active compounds read low", "result": 1}, {"measurement": "normalized growth", "setting": "S. cerevisiae deletion strains, locus YOR184W, strain ser1, active compounds read low", "result": 1.04}, {"measurement": "normalized growth", "setting": "S. cerevisiae deletion strains, locus YOR231W, strain MKK1, active compounds read low", "result": 0.963}, {"measurement": "normalized growth", "setting": "S. cerevisiae deletion strains, locus YOR265W, strain rbl2, active compounds read low", "result": 0.985}, {"measurement": "normalized growth", "setting": "S. cerevisiae deletion strains, locus YOR270C, strain vph1, active compounds read low", "result": 1.02}, {"measurement": "normalized growth", "setting": "S. cerevisiae deletion strains, locus YOR290C, strain snf2, active compounds read low", "result": 1}, {"measurement": "normalized growth", "setting": "S. cerevisiae deletion strains, locus YOR316C, strain cot1, active compounds read low", "result": 1.01}, {"measurement": "normalized growth", "setting": "S. cerevisiae deletion strains, locus YPL051W, strain arl3, active compounds read low", "result": 0.983}, {"measurement": "normalized growth", "setting": "S. cerevisiae deletion strains, locus YPL055C, strain LGE1, active compounds read low", "result": 1.03}, {"measurement": "normalized growth", "setting": "S. cerevisiae deletion strains, locus YPL078C, strain atp4, active compounds read low", "result": 0.971}, {"measurement": "normalized growth", "setting": "S. cerevisiae deletion strains, locus YPL106C, strain sse1, active compounds read low", "result": 0.952}, {"measurement": "normalized growth", "setting": "S. cerevisiae deletion strains, locus YPL240C, strain hsp82, active compounds read low", "result": 0.973}, {"measurement": "normalized growth", "setting": "S. cerevisiae deletion strains, locus YPL241C, strain CIN2, active compounds read low", "result": 0.99}, {"measurement": "normalized growth", "setting": "S. cerevisiae deletion strains, locus YPL256C, strain CLN2, active compounds read low", "result": 0.949}, {"measurement": "normalized growth", "setting": "S. cerevisiae deletion strains, locus YPR119W, strain clb2, active compounds read low", "result": 0.986}, {"measurement": "normalized growth", "setting": "S. cerevisiae deletion strains, locus YPR141C, strain kar3, active compounds read low", "result": 1.03}, {"measurement": "normalized growth", "setting": "S. cerevisiae deletion strains, locus YPR163C, strain tif3, active compounds read low", "result": 1.02}, {"measurement": "normalized growth", "setting": "S. cerevisiae deletion strains, locus YPR167C, strain met16, active compounds read low", "result": 1.01}, {"measurement": "normalized growth", "setting": "S. cerevisiae deletion strains, strain wtn01, active compounds read low", "result": 1.01}, {"measurement": "normalized growth", "setting": "S. cerevisiae strains, strain wild type, active compounds read low", "result": 0.992}]}]}
